Screens as filed in PubChem BioAssay.
An excerpt weighted towards active compounds, which were near 3.1% of everything screened.
proKLK7 act = activates the human kallikrein-7 zymogen. P49862. purified proKLK7, EDANS-DABCYL substrate fluorescence; 100% is mature enzyme control, 0% vehicle. activation, % at 7 µM. 370,000 tested, 0.9% active;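 active = activation above the mean of all tested compounds plus 3 SD, computed per campaign excluding outliers beyond control limits, cut at about 13% in these data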
Rin1-Abl PPI inh = inhibitors of human Rin1-Abl protein interaction; P00519+Q13671; TR-FRET Rin1/Abl binding, biochemical; inhibition, % at 7.35 µM; 360,000 tested, 0.4% active; AID 588664; in the data active = inhibition above about 5%, passing the limit was not always enough
Neddyl block = inhibitors of human cullin neddylation; P61081+Q13564; TR-FRET cullin neddylation, biochemical; calls only at 25 µM; 360,000 tested, 0.58% active; in the data active = inhibition above about 36%
LEDGF integ inh = blocks HIV-1 LEDGF/p75-dependent DNA integration; AID 743269; 370,000 tested, 0.64% active; TR-FRET IN-LEDGF/p75 DNA integration, Eu/Cy5; inhibition, % at 3.7 µM;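 active = inhibition above the screen-wide mean plus 3 SD, cut at about 13% in these data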;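 also: signal is the Cy5 over europium emission ratio at 671 and 618 nm; 0% = plate median of compound wells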
UHRF1 MBD2 ctr = human UHRF1 methylated DNA binding inhibitors; AID 687016; inhibition, % at 4.4 µM; 370,000 tested, 0.75% active; UHRF1 binding to methylated oligo, TR-FRET; in the data active = inhibition above about 21%;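 also: UHRF1 SRA domain binding a hemimethylated CpG hairpin DNA probe; 0% = median of test compound wells and 100% = reference inhibitor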
MBD2 DNA inh = blocks human MBD2 binding to methylated DNA; TR-FRET, MBD2 binding to methylated oligonucleotide; 370,000 tested, 0.31% active; inhibition, % at 4.4 µM; Q9UBB5; in the data active = inhibition above about 13%
IN multimer up = activates HIV-1 integrase multimerization in LEDGF counter-screen; shares compounds with LEDGF integ inh; TR-FRET HIV-1 integrase multimerization, biochemical; activation, % at 7.7 µM; 2,000 tested, 17% active; AID 1053131; in the data active = activation above about 8.9%
TRFRET interf = TR-FRET optical interference, LEDGF/p75 integration counter-screen; shares compounds with LEDGF integ inh; TR-FRET optical interference counterscreen, HIV-1 IN multimerization; inhibition, % at 7.7 µM; 2,000 tested, under 10 active; AID 1053135;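 active = inhibition above the mean over all tested compounds plus 3 SD, which no compound reached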;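 also: 0% = integrase with antibodies and DMSO and 100% = antibodies without integrase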
LEDGF integ conf = confirmation of HIV-1 LEDGF/p75-dependent integration inhibitors; shares compounds with LEDGF integ inh; inhibition, % at 3.7 µM; 2,000 tested, 36% active; AID 1053136; TR-FRET LEDGF/p75-dependent HIV-1 integration, biochemical; in the data active = inhibition above about 14%
Numbers without * were called inactive; i = inactive; x = no result shown.

SMILES	proKLK7 act	Rin1-Abl PPI inh	Neddyl block	LEDGF integ inh	UHRF1 MBD2 ctr	MBD2 DNA inh	IN multimer up	TRFRET interf	LEDGF integ conf
CCOC(=O)CNS(=O)(=O)c1ccc(S(=O)(=O)N2CCCC2)cc1	-1	3	i	-1	4	2	x	x	x
O=C1Nc2ccccc2/C1=N\N=C\c1ccc(O)c(O)c1	0	8	i	45*	-2	-8	37*	-132	81*
CCOC(=O)C1=C(COC(=O)c2ccc([N+](=O)[O-])s2)NC(=O)NC1C (configuration not stated)	0	4	i	31*	3	-1	0	-2	61*
O=S1(=O)N=C(N(CCO)/N=C/c2ccc(Br)cc2)c2ccccc21	0	0	x	2	0	-1	x	x	x
Cc1cccc(N=C2NC(=O)/C(=C/C=C/c3ccco3)S2)c1	0	2	i	26*	12	2	5	-27	55*
FC(F)(F)Oc1ccc(Cn2ccc3ccc(-c4ccc5ccn(Cc6ccc(OC(F)(F)F)cc6)c5c4)cc32)cc1	-2	x	x	6	-6	-4	x	x	x
O=C(C(O)c1ccc(Br)cc1)N1CCC(Nc2ccc3[nH]ncc3c2)CC1 (configuration not stated)	1	-3	x	17*	-5	-3	5	-25	1
O=C(NCc1ccc(Cl)cc1)c1ccc(Br)o1	0	4	i	56*	-1	1	0	-2	-7
COc1cccc(C(C[N+](=O)[O-])c2c(C)[nH]n(-c3ccccc3)c2=O)c1 (configuration not stated)	0	3	i	1	-9	-8	x	x	x
COC(=O)C1=C(CCc2ccccc2)NC(=O)NC1c1ccc(Cl)cc1 (configuration not stated)	0	3	i	18*	0	-2	2	-5	-7
COC(=O)C1=C(C)NC2=C(C(=O)CCC2)C1c1cn(Cc2ccc(Cl)cc2Cl)nc1-c1ccccc1 (configuration not stated)	-19	-2	x	3	0	4	x	x	x
CC1(C)S[C@@H]2[C@H](NC(=O)[C@H](N)c3ccc(O)cc3)C(=O)N2[C@H]1C(=O)O	1	-1	i	15*	8	2	6	-30	43*
O=C(CCCOc1ccc(Cl)cc1Cl)NCCCn1ccnc1	0	-3	i	27*	1	1	0	-1	2
O=C(CCNS(=O)(=O)c1ccc(Br)cc1)N1CCN(c2ccccc2O)CC1	0	-1	i	-3	-1	7	x	x	x
Cc1cc(=O)oc2cc(NC(=O)CC3(CC(=O)O)CCCC3)ccc12	9	0	x	21*	-2	-7	-2	5	2
Cc1ccccc1C(=O)N1CCC(C(=O)NC2CCCC2)CC1	0	-1	i	0	0	-3	x	x	x
O=C(O)c1ccc(NC(=O)c2cccc(C(=O)Nc3ccc(C(=O)O)cc3)n2)cc1	0	-1	i	-5	2	5	x	x	x
CCOc1ccc(/C=c2\sc3nc(-c4ccco4)nn3c2=O)cc1OCC	0	-5	i	16*	39*	9	1	-4	6
CCCCCC(=O)N1C[C@H](n2cc(-c3ccc(F)cc3)nn2)[C@@H](O)C[C@@H]1c1ccc(Cl)cc1	1	0	i	-3	-2	-6	x	x	x
COC(=O)C(C#N)c1nc2ccccc2nc1N1CCCC1 (configuration not stated)	1	-3	i	3	-10	-8	x	x	x
Cc1[nH][nH]c(=O)c1C(c1c(C)[nH][nH]c1=O)c1cn(Cc2ccccc2Cl)c2ccccc12	-1	6	i	20*	23*	-5	-3	9	13
CC1(C)Oc2cc(N)c([N+](=O)[O-])cc2O1	-1	-8	i	45*	23*	-9	0	-1	-6
CC(C)NC(=O)NC1CCN(CC(=O)Nc2ccc3c(c2)OCCO3)CC1	0	x	x	-4	6	1	x	x	x
COc1ccccc1C(C)NC(=O)c1ccccc1SCC(=O)N1CCCC1 (configuration not stated)	0	-5	i	0	-1	-2	x	x	x
